From PubChem BioAssay AID1159580 (chemical genetic matrix, 2015)
In all, about 5,500 compounds went through this assay and about 2,000 (36%) were called active. Another 18% or so got no clear call; they are omitted. Rule as the data show it: active = normalized growth mostly below about 0.91 (no sharp cut-off); inconclusive = no clear call, values can overlap the other calls; inactive = mostly above about 0.92. The list shows a part of the results.

Assay: chemical genetic growth profiling, strain panel (AID 1159580);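 also: tested at 20 µM; growth read once vehicle control cultures reached saturation at 30 °C; 1 = growth at the plate median or of vehicle wells; lower values mean less growth of the strain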
Settings: S. cerevisiae deletion strains, growth OD

Measured: normalized growth

CC(=O)Oc1c(-c2ccccc2)oc2c(CC=C(C)C)c3c(c(OC(C)=O)c2c1=O)C=CC(C)(C)O3
inactive: locus YAL021C, strain ccr4, hits give low values 1.06 | locus YAL026C, strain drs2, hits give low values 1.02 | locus YBL061C, strain skt5, hits give low values 1 | locus YBR009C, strain hhf1, hits give low values 1.09 | locus YBR021W, strain FUR4, hits give low values 1.05 | locus YBR023C, strain chs3, hits give low values 1.01 | locus YBR171W, strain sec66, hits give low values 1.01 | locus YBR229C, strain ROT2, hits give low values 0.923 | locus YBR231C, strain swc5, hits give low values 1.02 | locus YBR279W, strain paf1, hits give low values 0.995 | locus YCL011C, strain gbp2, hits give low values 1.09 | locus YCL016C, strain dcc1, hits give low values 1.05 | locus YCL029C, strain bik1, hits give low values 1.01 | locus YCL061C, strain MRC1, hits give low values 1.02 | locus YCL069W, strain vba3, hits give low values 1.01 | locus YCR088W, strain abp1, hits give low values 1.01 | locus YDL005C, strain med2, hits give low values 1.01 | locus YDL035C, strain GPR1, hits give low values 0.875 | locus YDL074C, strain BRE1, hits give low values 0.93 | locus YDL101C, strain DUN1, hits give low values 0.944 | locus YDL185W, strain tfp1, hits give low values 1.07 | locus YDL192W, strain arf1, hits give low values 1.01 | locus YDR001C, strain nth1, hits give low values 1.01 | locus YDR069C, strain doa4, hits give low values 1.01 | locus YDR137W, strain rgp1, hits give low values 1.03 | locus YDR159W, strain sac3, hits give low values 0.982 | locus YDR195W, strain ref2 0.986 | locus YDR297W, strain sur2, hits give low values 1.04 | locus YDR318W, strain mcm21, hits give low values 0.995 | locus YDR334W, strain swr1, hits give low values 1 | locus YDR335W, strain msn5, hits give low values 1.02 | locus YDR388W, hits give low values 1.05 | locus YDR392W, strain spt3, hits give low values 0.955 | locus YEL003W, strain gim4, hits give low values 1.03 | locus YEL037C, strain rad23, hits give low values 1.01 | locus YEL061C, strain CIN8 (second series), hits give low values 1.01 | locus YER111C, strain swi4, hits give low values 1 | locus YER155C, strain BEM2 (second series), hits give low values 1.05 | locus YER155C, strain BEM2, hits give low values 1 | locus YER167W, strain BCK2, hits give low values 0.917 | locus YFR010W, strain ubp6, hits give low values 1 | locus YGL078C, strain dbp3, hits give low values 1.04 | locus YGL086W, strain mad1, hits give low values 0.993 | locus YGL167C, strain pmr1, hits give low values 0.993 | locus YGL173C, strain kem1, hits give low values 0.998 | locus YGL227W, strain vid30, hits give low values 1.01 | locus YGL240W, strain doc1, hits give low values 1 | locus YGL253W, strain hxk2, hits give low values 0.981 | locus YGR078C, strain PAC10, hits give low values 0.898 | locus YGR135W, strain pre9, hits give low values 1.1 | locus YHR013C, strain ard1, hits give low values 0.989 | locus YHR027C, strain rpn1, hits give low values 1.06 | locus YHR079C, strain IRE1 (second series), hits give low values 1.06 | locus YHR142W, strain chs7, hits give low values 1.03 | locus YIL125W, strain kgd1, hits give low values 1.03 | locus YIR030C, strain dcg1, hits give low values 1.06 | locus YJL092W, strain hpr5, hits give low values 1.01 | locus YJL095W, strain BCK1, hits give low values 0.926 | locus YJL115W, strain asf1, hits give low values 1 | locus YJL129C, strain trk1, hits give low values 1.02 | locus YJL134W, strain LCB3, hits give low values 0.948 | locus YJL154C, strain vps35, hits give low values 1.02 | locus YJL164C, strain tpk1, hits give low values 1.03 | locus YJL166W, strain qcr8, hits give low values 1.04
active: locus YAL030W, strain snc1, hits give low values 1.09 [resistant] | locus YDL040C, strain nat1, hits give low values 1.09 [resistant] | locus YDR101C, strain arx1, hits give low values 1.09 [resistant] | locus YDR162C, strain NBP2, hits give low values 0.828 | locus YDR502C, strain sam2, hits give low values 1.11 [resistant] | locus YER015W, strain faa2, hits give low values 1.08 [resistant] | locus YER016W, strain bim1, hits give low values 1.1 [resistant] | locus YER110C, hits give low values 1.11 [resistant] | locus YGL248W, strain PDE1, hits give low values 0.845 | locus YGR252W, strain gcn5, hits give low values 1.59 [resistant] | locus YHR094C, strain hxt1, hits give low values 1.16 [resistant] | locus YHR129C, strain ARP1, hits give low values 0.881 | locus YHR200W, strain rpn10, hits give low values 1.09 [resistant] | locus YIL066C, strain RNR3, hits give low values 0.788 | locus YIL073C, strain SPO22, hits give low values 0.586 | locus YJL095W, strain BCK1 (second series), hits give low values 1.09 [resistant]
